Assay outcomes as filed in PubChem.
Sampled rows, rich in hits. Any-hit rate of the full collection: about 3.3%.
NR3A LBD binder = NR3A (human) ligand-binding domain modulation; NR3A LBD differential scanning fluorimetry, Tm shift; 0% = protein alone, 100% = glycine-bound protein; Tm shift relative to glycine control, % at 25 µM; 340,000 compounds, 2.5% hits; AID 1259313;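 active = melting temperature shift of at least 10% of the positive control shift, at one fixed dose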
UBC9 SUMO inh = SUMOylation inhibition. 290,000 compounds, 0.36% hits. AID 2006. HTRF SUMOylation assay, SAE1/SAE2 + UBC9, in vitro. inhibition, % at 35 µM; in the data active = inhibition above about 50%, passing the limit was not always enough
Target sequence (P63279 whole entry, looked up): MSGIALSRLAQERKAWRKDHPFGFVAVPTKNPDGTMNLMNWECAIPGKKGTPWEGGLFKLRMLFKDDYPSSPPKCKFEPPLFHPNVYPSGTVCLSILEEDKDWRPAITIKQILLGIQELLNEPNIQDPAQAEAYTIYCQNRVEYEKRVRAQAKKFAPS
UBC13 inh = inhibitors of human UBC13 polyubiquitin chain formation; TR-FRET; AID 485273; 330,000 compounds, 0.47% hits; P61088; inhibition, % at 20 µM; in the data active = inhibition above about 45%, passing the limit was not always enough
Target sequence (P61088 whole entry, looked up): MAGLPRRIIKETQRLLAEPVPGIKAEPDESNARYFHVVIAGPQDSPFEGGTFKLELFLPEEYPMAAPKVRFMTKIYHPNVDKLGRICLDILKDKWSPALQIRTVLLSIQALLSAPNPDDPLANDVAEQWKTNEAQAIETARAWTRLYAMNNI
sPLA2-III inh = Inhibits HGIII-sPLA2 liposome hydrolysis, primary screen | Q9NZ20 | QFRET BODIPY PC-A2 liposome hydrolysis, fluorescence | inhibition, % at 12.2 µM | 370,000 compounds, 0.56% hits | AID 743126;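 active = inhibition above mean plus 3 SD of compounds lying within the high and low control bounds, cut at about 19% in these data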;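 also: 0% = median of test compound wells and 100% = no enzyme DMSO wells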
* marks the source's active call; other numbers are inactive results; / = no result given.

SMILES	NR3A LBD binder	UBC9 SUMO inh	UBC13 inh	sPLA2-III inh
COc1c2c(cc(O)c1C(C)=O)OC(C)(C)C=C2	0	/	/	6
CC(C)Sc1nsc2nc(=O)c(/C=C3\C=Nc4ccccc43)c(N)n12	25*	0	-7	-13
COc1ccc(C(=O)C2(C(=O)NC3CCCC3)CC(c3ccccc3C(F)(F)F)=NO2)cc1 (stereo not given)	/	/	/	-2
CN(C)c1ccc(/C=C/c2nc3ccccc3s2)cc1	11*	5	3	3
C#CCOCCOCCOCCNc1nc(N2CCN(C(=O)[C@H](CCC(=O)O)n3cc(CN)nn3)CC2)nc(N2CCN(C(=O)[C@H](CCCCN)n3cc([C@@H](N)CC(N)=O)nn3)CC2)n1	-2	/	16	0
COc1ccc(C)cc1NC(=O)CSc1nnnn1Cc1ccccc1	15*	-5	14	-5
COc1ccccc1NC(=O)COc1ccc(/C=N/NC(=O)CSCc2ccc(Cl)cc2)cc1	5	-20	43	6
O=C(Cn1cnc([N+](=O)[O-])c1)Nc1cc(Oc2ccc(Cl)cc2Cl)cc([N+](=O)[O-])c1	12*	-3	-2	-13
CCNc1nc(SCC(=O)Nc2ccc(Cl)c(Cl)c2)nc(N(C)C)n1	10*	-12	-6	6
O=C(CNS(=O)(=O)c1ccc(Cl)s1)N1CCN(c2ccccn2)CC1	/	/	/	2
O=C(CN(CCc1ccccc1)S(=O)(=O)c1cccs1)N1CCOCC1	/	/	/	3
Cc1cc2cc(CNC(=S)Nc3ccc(OC(F)(F)F)cc3)ccc2[nH]1	12*	-9	-5	8
N#Cc1c(=O)c2nc(NCc3ccccc3)ncc2n2ccccc12	-2	51*	-16	1
NN=C1c2ccccc2C(=O)C1C(=O)C(c1ccccc1)c1ccccc1 (stereo not given)	12*	/	/	-25
CC(=O)Nc1ccc(NC(=O)c2cc(=O)c3cc(C)c(C)cc3o2)cc1	12*	21	-4	-5
COc1ccc(Cl)cc1C(=O)Nc1ccc(NC(=O)c2ccco2)cc1	17*	34	4	-12
COc1cccc2c1C(CCCC(=O)O)CCC2 (stereo not given)	-4	/	/	10
COc1ccc(C(=O)O/N=C(\N)c2ccncc2)cc1OC	-1	-4	-7	-2
CN(C)S(=O)(=O)c1cc(NC(=O)COC(=O)Cc2ccc(Cl)cc2Cl)ccc1Cl	2	-23	2	-26
C=CCNC(=S)NNC(=O)c1cc(O)ccc1O	3	-3	2	19
COc1ccc(NC(=O)C(=O)N/N=C\c2ccc(CNC(=O)C(=O)Nc3ccc(C)c(C)c3)o2)c(OC)c1	2	58*	-29	/
COC(=O)[C@]12C[C@H](CC(=O)NCCCCc3ccccc3)C(=O)N(Cc3ccc(Cl)cc3Cl)C1=C[C@H](C1CCCC1)O[C@@H]2C	/	/	/	1
CCN1CCN(CCCNC(=O)c2ccc3c(c2)N(Cc2ccccc2)CCS3)CC1	2	25	26	-2
O=[N+]([O-])c1ccc(/C=N/Nc2ccc3ccccc3c2)o1	21*	-36	-136	15
O=C(N/N=C/c1ccc(OC(=O)c2ccccc2)c([N+](=O)[O-])c1)c1ccc(O)cc1	26*	3	-20	-14
SMILES	NR3A LBD binder	UBC9 SUMO inh	UBC13 inh	sPLA2-III inh
O=C(CN1C(=O)/C(=C/c2ccco2)SC1=S)Nc1ccc(C(=O)O)c(O)c1	7	72*	-8	-17
COc1cccc(NC(=O)CSc2nnc(NC(=O)C3CCC3)s2)c1	12*	14	1	-7
O=C(Nc1ccc(-c2nc3ccccc3[nH]2)cc1)c1ccc2c(c1)OCO2	30*	2	7	-22
COc1ccc(NC(=O)/C=C/c2cccc(Br)c2)cn1	33*	2	-3	-17
Cc1cccc(NS(=O)(=O)c2ccc3c(c2)Cc2cc(S(=O)(=O)Nc4cccc(C)c4C)ccc2-3)c1C	13*	-9	/	-14
COc1ccc(OC)c(S(=O)(=O)N/N=C(/C)c2c[nH]c3ccccc23)c1	25*	-12	3	4
COC(=O)c1cccc(Cn2ccc3ccc(-c4ccc5ccn(C(=O)c6ccccc6)c5c4)cc32)c1	/	/	/	0
Cc1cc(C(=O)Nc2ccc(F)cc2)n(-c2ccccc2)n1	/	/	/	4
Cc1ccccc1C[n+]1cccc2ccccc21	13*	/	5	6
O=C(NNC(=O)c1cc(-c2ccc(Cl)c(Cl)c2)nc2ccccc12)Nc1ccccc1	29*	-13	-17	-7
CCC[C@H]1[C@@H](NCc2ccccc2)CC[C@@]23CCCN2C(=O)CCC[C@@H]13	/	/	/	1
